Cycloheximide cs = affects cycloheximide protein synthesis inhibition readout, counter-screen. cell reporter, cycloheximide protein synthesis inhibition counterscreen. max response, %. hit rate 12% among 300,000; in the data active = max response mostly above about 13%, no sharp cut-off; inactive = mostly below about 14%; also: read at 38.3 µM for the half of the compounds with a filed dose; 0% is about no effect
Shiga toxin inh = inhibitors of Shiga toxin in Vero cells; hit rate 9.2% among 290,000; inhibition, % at 38.7 µM; Vero cells, Shiga toxin protein synthesis inhibition reporter; AID 2315; in the data active = inhibition mostly above about 28%, no sharp cut-off; inactive = mostly below about 43%; also: 0% is about no effect
Pf growth 48h = P. falciparum growth inhibition at 48 hours (one generation); hit rate 5.9% among 310,000; P. falciparum luciferase growth in erythrocytes, 48 h; Potency, µM (series often up to 28.7 µM), without a hit: at the top dose activity change, negative = inhibition, hits mostly inhibitors; also: potency is read from the fitted curve at half-maximal effect; % is scaled to controls: 0 for no effect and ±100 for the full control effect
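Luciferase-expressing parasites in RBCs, 2% Hct / 0.1% parasitemia final; RPMI 1640 + 0.5% Albumax; 37 C, 5% CO2, one generation; luminescence read-out, lower signal = inhibition.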
HCV inhibitor = blocks hepatitis C virus. Potency, µM (top dose mostly 41.8 µM), for inactives: at the highest dose activity change, negative = inhibition, most hits filed as inhibitors. Huh7.5.1 HCVcc-Cre infection, luciferase reporter, 44 h. hit rate 3.4% among 340,000; also: potency is read from the fitted curve at half-maximal effect; % is scaled to controls: 0 for no effect and ±100 for the full control effect
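Cells (1,000/well) were plated 4 h before compound, then infected with HCVcc-Cre virus (~0.5 moi). After 44 h further culture, infection was read as luciferase luminescence following a 15 min substrate incubation at room temperature.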
Pf growth 96h = inhibits malaria parasite growth, 96 h | P. falciparum luciferase reporter growth, 96 h | Potency, µM (doses to about 28.7 µM), inactives show at the highest dose activity change, negative = inhibition, most hits filed as inhibitors | hit rate 6.9% among 320,000; also: potency is read from the fitted curve at half-maximal effect; % is scaled to controls: 0 for no effect and ±100 for the full control effect
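Two-generation exposure (96 h) targets delayed-death phenotype. Reporter parasites carrying integrated firefly luciferase, in red cells at 2% hematocrit and 0.05% parasitemia final, kept at 37 C, 5% CO2; luminescence loss indicates inhibition.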
HCMV inh = blocks human cytomegalovirus replication; hit rate 4.5% among 410,000; HFF cells, HCMV-luciferase reporter, 72 h; active compounds read low; activity change, negative = inhibition, % at 57.5 µM; in the data active = activity change below about -60%; inconclusive = no clear call, values can overlap the other calls; inactive = above about -39%; also: % is scaled to controls: 0 for no effect and ±100 for the full control effect
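Steps: HFFs plated, 16 h 37C; compounds added; HCMV-luciferase added to MOI 1 PFU/cell; 72 h 37C; OneGlo reagent, 5 min room temperature; luminescence read, normalized to controls.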
Starred values were filed as active, the others as inactive; i = inactive; ? = inconclusive; · = no result given; ! = not confirmed by another sample. Shown are actives, neighbours in structure and some others; about 21% of the full set was active somewhere. Unless noted, calls follow the shape of the dose curve; as a rule, active = well fitted inhibition curve with a large enough effect; inconclusive = small, poorly fitted or top-dose-only effect, or another doubt; inactive = no such curve, though single readings can be large or run the other way.

SMILES | Cycloheximide cs | Shiga toxin inh | Pf growth 48h | HCV inhibitor | Pf growth 96h | HCMV inh
O=C1c2ccccc2NC(c2ccc(O)cc2)N1Cc1ccco1 (stereo unspecified) | 0 | -13 | -24% | -10% | ? | 38
COc1ccc(NC(=O)NCc2ccccn2)cc1 | -3 | 14 | 16% | 10% | -16% | 44
O=C(Cc1ccccc1)Nc1ccc(N2CCCCC2)cc1 | 31* | 83* | 243% | -22% | 394% | 71
COc1ccc(-c2nc3ccccc3s2)cc1NC(=O)COc1cccc(C)c1 | 54* | 71* | · | · | · | 84
COc1cc2ccccc2cc1C(=O)Nc1ccc2oc(-c3ccc(F)cc3)nc2c1 | · | · | · | · | · | 33
Oc1ccc(Cl)cc1CNCc1ccc(Cl)cc1 | · | · | 3.7µM* | 46% | 5.9µM* | 10
C=CCC1CCC/C(=N\NS(=O)(=O)c2ccc(C)cc2)C1 (stereo unspecified) | -2 | -29 | 0% | 18% | 15% | -17
CNC(=O)/C(C#N)=C/c1cn(CC(=O)NCc2ccco2)c2ccccc12 | -5 | 5 | -1% | -18% | 12% | -5
CCOC(=O)Cn1c(=O)n(C2CCCCC2)c2nc(-c3ccc(Cl)cc3)nc(C(N)=O)c21 | · | · | · | · | · | 14
COCCNC(=S)NCc1ccc2[nH]c3c(c2c1)CCCC3 | -2 | 7 | 3% | -26% | 16% | -73*
CCCc1nc(SCC(=O)N2CCOCC2)c2c(C)c(C)sc2n1 | 1 | -19 | -5% | 1% | -1% | -78*
O=C(Cc1ccc(S(=O)(=O)N2CCOCC2)s1)N1CCN(S(=O)(=O)c2cccc(Cl)c2)CC1 | · | · | 12µM* | -6% | ? | -32
CCOCCCNC(=O)/C(C#N)=C/c1ccc([N+](=O)[O-])o1 | 14 | 29 | -5% | ? | -16% | -99*
CN(Cc1cccc(F)c1)C(=O)Cc1ccc(S(=O)(=O)N2CCOCC2)s1 | · | · | ? | 4% | ? | ?
O=C(C1CC1)N1CCN(Cc2ccccc2)CC1 | · | · | · | 7% | · | 39
O=C1/C(=C/c2ccccc2Cl)SC(=S)N1CCC(=O)N1CCCCC1CCO (stereo unspecified) | 9 | 5 | ? | 18% | ? | -81*
NC(=O)NC(=O)COC(=O)CCCSc1nc2ccccc2s1 | -3 | -3 | 1% | 22% | 14% | 0
COc1cc(-c2c(-c3ccc4c(c3)OCO4)noc2-c2ccsc2)ccc1F | 15* | 18 | ? | -7% | ? | 3
COc1ccccc1CNC(=O)CC(c1ccc(C)cc1)N1Cc2ccccc2C1=O (stereo unspecified) | · | · | · | · | · | -14
CCN(CCCCO)c1nc(C)nc2c1c(C)c(C)n2-c1c(C)cc(C)cc1C | -8 | -10 | · | · | · | ·
COc1ccccc1C(=O)Nc1ccnn1C1CCN(C(=O)C2CCOC2)CC1 (stereo unspecified) | 13* | 32 | 12% | 15% | 10% | -9
Cc1cc2occ(CC(=O)N(CC(C)C)c3c(N)n(Cc4ccccc4)c(=O)[nH]c3=O)c2cc1C | · | · | 17µM* | -10% | -7% | -20
COC(=O)COc1ccc(C(=O)OC)cc1 | -3 | -8 | 11% | ? | -18% | 20
CCN(CC)c1ccc(/C=N/NC(=O)c2ccc([N+](=O)[O-])cc2)cc1 | 12 | 4 | 16% | -28% | 44% | 60
COc1cc(C(C[N+](=O)[O-])c2c(N)n(C)c(=O)n(C)c2=O)ccc1O (stereo unspecified) | -8 | -25 | 0% | ? | -19% | -71*
SMILES | Cycloheximide cs | Shiga toxin inh | Pf growth 48h | HCV inhibitor | Pf growth 96h | HCMV inh
CC(C)[C@H](NC(=O)C1CC(=O)N(c2ccc3c(c2)OCCO3)C1)C(=O)NC1CCCC1 (stereo partly specified) | -1 | -5 | 4% | 13% | 22% | 0
CCc1cccc2c(-c3ccc(F)cc3)nc(SCC(=O)Nc3ccccc3)nc12 | · | · | · | · | · | 17
COc1ccc(S(=O)(=O)N2CC3CCCN3c3ccc(C(F)(F)F)cc32)cc1 (stereo unspecified) | -1 | 2 | ? | ? | 13µM* | -30
COc1ccc(CN(Cc2nc3ccccc3c(=O)[nH]2)C(=O)c2ccco2)cc1 | 5 | 27 | -27% | -14% | -24% | 17
COc1ccccc1C(=O)CSc1nnc(-c2ccco2)o1 | 8 | 8 | ? | -16% | ? | -2
O=C(COc1nncc2ccccc12)Nc1ccc(F)c(F)c1 | -4 | 21 | 15% | 20% | ? | -101*
COc1ccccc1N1CCN(C(CNC(=O)C(=O)NCCc2ccccc2)c2cccnc2)CC1 (stereo unspecified) | · | · | · | · | · | -40
Cc1cc(=O)[nH]c2nnc(SCC(=O)Nc3ccc(F)cc3F)n12 | · | · | · | · | · | -40
O=C(Oc1ccc(/C=N/O)cc1)c1ccccc1 | 23* | 58 | · | 9% | -19% | 43
O=C(Oc1ccc(-c2cnc3ccccc3n2)cc1)c1cc([N+](=O)[O-])ccc1Cl | 48* | 83* | i | 13% | i | 274
COCCn1c(SCC(=O)N2CCc3ccccc3C2)nc2cc(Cl)ccc2c1=O | -5 | -3 | ? | ? | 9.3µM* | -4
Cc1ccc([N+](=O)[O-])c(C(=O)N/N=C/c2cccnc2)c1 | 13 | 10 | ? | 17% | ? | -9
Cc1ccccc1-n1nnnc1SCC(=O)NCC1CCCO1 (stereo unspecified) | 4 | -2 | 10% | 17% | -5% | -8
CNc1nc(NCc2ccc(C)cc2C)c2sccc2n1 | · | · | · | · | · | -31
Cc1ccc2nc(-c3ccc(NC(=O)CN4CCN(c5ccccn5)CC4)cc3)sc2c1 | 29* | 90* | 81% | -53% | 90% | 10
COc1cc(OC)c(N(C)S(=O)(=O)c2cccc(C(=O)OCC(=O)N(C)Cc3ccccc3)c2)cc1Cl | · | · | · | 11µM* | · | -63*
CC1CN(S(=O)(=O)c2cccc(C(=O)OCc3cc(=O)oc4cc(O)ccc34)c2)CC(C)O1 (stereo unspecified) | -1 | 3 | ? | 10µM*! | -17% | 28
COc1cccc(N2C(=O)C(O)=C(C(C)=O)C2c2ccc(OC)c(OC)c2)c1 (stereo unspecified) | 8 | -16 | 13µM* | 0% | ? | -7
COc1ccc(-n2nc(C)c3sc(C)nc3c2=O)cc1 | 9.6* | 46 | 15% | 22% | 40% | 5
Cc1cccc(/C(N)=N/OC(=O)Cc2cccc3ccccc23)c1 | 20* | 28 | -25% | 3% | ? | -20
O=C(NCCCCCCNC(=O)c1cccs1)c1cccs1 | -3 | -7 | 3% | 1% | 28% | -28
O=C(Cc1ccc(S(=O)(=O)N2CCOCC2)s1)N1CCN(S(=O)(=O)c2cccc(F)c2)CC1 | · | · | · | -8% | · | -23
CCOc1ccc(S(=O)(=O)Nc2ccc(C(=O)NCC(c3ccccc3)N(C)C)cc2)cc1 (stereo unspecified) | 12 | 2 | 5% | · | 93% | -4
CCSC(=Nc1ccccc1)N1CCOCC1 | · | · | · | -7% | · | -35
Cc1cc2nc(-c3ccc(=O)[nH]c3)n(Cc3ccccc3)c2cc1C | 5 | 25 | ? | -4% | ? | 122
